Reference: PubChem BioAssay (NCATS)
Inconclusive results are not listed. Calls of active or inactive are those of the source. Calls follow the shape of the dose curve; as a rule, active = well fitted inhibition curve with a large enough effect; inconclusive = small, poorly fitted or top-dose-only effect, or effect the other way; inactive = no such curve, though single readings can be large or run the other way.

Assay: Quantitative high throughput screen for delayed death inhibitors of the malarial parasite plastid, 96 hour incubation (AID 488745); also: nearly all actives have a fitted effect of over 70% in size
Conditions: Plasmodium falciparum growth; series mostly up to 28.7 µM; activity change, negative = inhibition: at the top concentration
Source text: NIH Molecular Libraries Probe Production Network [MLPCN]
NIH Chemical Genomics Center [NCGC]
Assay Provider: David Fidock and Eric Ekland, Columbia University
The goal of this screen is to discover new antimalarial compounds that act by inhibiting the development of the apicoplast in the malarial parasite Plasmodium falciparum. The biochemical processes that make this organelle essential for erythrocytic stage parasites are not well understood. However, antibiotics such as azithromycin and tetracycline, which target the apicoplast translational machinery, have a potent antimalarial effect.
We have developed a cell-based assay that measures parasite growth based on the expression of an integrated copy of a firefly luciferase reporter. To detect small molecules that cause this 'delayed death' phenotype, erythrocytes infected with the luciferase-expressing parasites were incubated with compounds for either one or two generations, corresponding to 48 and 96 hours, respectively. Compounds that inhibit parasite growth in the second generation, but not the first, should be enriched in antimalarials that target the apicoplast. Growth inhibition is detected by a decrease in luciferase activity
Four microliters of culture medium (RPMI 1640 with 0.5% w/v Albumax (GIBCO), 24 mM sodium bicarbonate and 10 ug/mL gentamycin) were dispensed by a Multi-drop Combi into white solid 1536-well plates (Grenier) and 23 nL compound was added by a pin tool. Four microliters of infected erythrocytes (2% hematocrit, 0.1% parasitemia final concentration) in culture medium were dispensed and the plates incubated for 96 hours at 37 C in 5% CO2. Two microliters of luciferase detection reagent was added and luminescence was detected by a ViewLux (PerkinElmer) reader
% is scaled to controls: 0 for no effect and ±100 for the full control effect; potency is read from the fitted curve at half-maximal effect.

Row | SMILES | Potency | activity change, negative = inhibition
1 | CN1CCc2cccc3c2C1Cc1ccc(O)c(O)c1-3 (stereo not given) | 2.94 µM (active) | 
2 | CNCC[C@H](Oc1ccc(C(F)(F)F)cc1)c1ccccc1 | 1.17 µM (active) | 
3 | CN1CCN(c2ccc3ccccc3n2)CC1 |  | 25.9% (inactive)
4 | N#C/C(=C\c1ccc(O)c(O)c1)C(=O)NCCCNC(=O)/C(C#N)=C/c1ccc(O)c(O)c1 | 8.28 µM (active) | 
5 | N#CC(C#N)=Cc1ccc([N+](=O)[O-])c(O)c1 |  | 0.566% (inactive)
6 | O=[N+]([O-])c1ccc(O[C@@H]2O[C@H](CO)[C@@H](O)[C@H](O)[C@H]2F)c([N+](=O)[O-])c1 |  | -34.1% (inactive)
7 | N[C@@H](Cn1cc(I)c(=O)[nH]c1=O)C(=O)O |  | 2.76% (inactive)
8 | COc1ccc(-n2nc(C(F)(F)F)cc2-c2ccc(Cl)cc2)cc1 |  | -29.4% (inactive)
9 | CC(=O)OCC1=C(C(=O)[O-])N2C(=O)[C@@H](NC(=O)CCC[C@@H](N)C(=O)[O-])[C@H]2SC1.[Zn+2] |  | 11.7% (inactive)
10 | COc1ccc(CCN)cc1O |  | -0.505% (inactive)
11 | C=CCN1CCC2(C)c3cc(O)ccc3CC1C2C (stereo not given) |  | -26.3% (inactive)
12 | COc1cc(CCN)ccc1O |  | -2.54% (inactive)
13 | CC(C)NCC(O)COc1cccc2ccccc12 (stereo not given) |  | 4.56% (inactive)
14 | N[C@H](CCCCCP(=O)(O)O)C(=O)O |  | 0.18% (inactive)
15 | COc1ccc2[nH]cc(CCN(C)C)c2c1 |  | 25.4% (inactive)
